± gives the standard deviation of the averaged measurements.
system: AEK1 (Tb927.3.2440); assay: percent reduction in TR-FRET probe signal relative to DMSO control; higher = stronger displacement of ATP-site probe (binding); details: 1 µM; incubation time 1 h

Compound | percent reduction in TR-FRET probe signal
O=c1sn(-c2cccc3ccccc23)c(=O)n1Cc1ccccc1 [Tideglusib] | -35 ± 6.7%
O=C(Nc1ccc(-c2ccnc(Nc3ccc(N4CCOCC4)cc3)n2)cc1)[C@@H]1CCCN1 | 6.52 ± 10%
O=C1N=C(NCc2cccs2)S/C1=C\c1ccc2ncccc2c1 | 8.12 ± 4.7%
C[C@@H]1COC(Nc2ccc3ncnc(Nc4ccc(OCc5nccs5)c(Cl)c4)c3c2)=N1 [Varlitinib] | 11.3 ± 2.9%
C1=C/COCc2cc(ccc2OCCN2CCCC2)Nc2nccc(n2)-c2cccc(c2)COC/1 [Pacritinib (SB1518)] | -2.95 ± 9.1%
CCOc1cc(C(=O)N2CCC(N3CCN(C)CC3)CC2)ccc1Nc1ncc2c(n1)N(C1CCCC1)c1ccccc1C(=O)N2C | -3.15 ± 9.5%
CO[C@H]1C[C@@H]2CC[C@@H](C)[C@@](O)(O2)C(=O)C(=O)N2CCCC[C@H]2C(=O)O[C@H]([C@H](C)C[C@@H]2CC[C@@H](O)[C@H](OC)C2)CC(=O)[C@H](C)/C=C(\C)[C@@H](O)[C@@H](OC)C(=O)[C@H](C)C[C@H](C)/C=C/C=C/C=C/1C [Rapamycin (Sirolimus)] | -8.37 ± 4.2%
C=CC(=O)N1CCCC(n2nc(-c3ccc(Oc4ccccc4)cc3)c3c(N)ncnc32)C1 (stereo not given) | 4.46 ± 4.9%
CNC(=O)CN1CCC(Oc2cc3c(Nc4cccc(Cl)c4F)ncnc3cc2OC)CC1 [Sapitinib (AZD8931)] | -5.78 ± 5.4%
COc1cc(Nc2ncc3c(n2)-c2ccc(Cl)cc2C(c2c(F)cccc2OC)=NC3)ccc1C(=O)O [Alisertib (MLN8237)] | 2.08 ± 9.1%
